TWEAK-Fn14 inh: TWEAK-Fn14 signaling inhibition; TWEAK-stimulated Fn14 reporter cells, luciferase luminescence, 8 h; inhibition, % at 10 µM; 2% of 360,000 active; AID 1159606; in the data active means inhibition above about 50%
HSP90 refold inh: HSP90 refolding inhibition in rabbit reticulocyte lysate | luciferase refolding luminescence, 3 h | 0.91% of 290,000 active | AID 1789 | inhibition, % at 5.6 µM;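 active means inhibition above the screen-wide mean plus 3 SD, computed separately per campaign, cut at about 16% in these data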;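 further: 0% = DMSO wells and 100% = 60 µM geldanamycin wells; inhibitors lower the luminescence because luciferase stays unfolded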
LGR2 antag: inhibitors of bursicon-induced Drosophila LGR2 receptor cAMP signaling. HEK293 LGR2, CRE-luciferase, bursicon-stimulated, 4 h. inhibition, % at 9.99 µM. 0.35% of 380,000 active;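 active means drop in luminescence signal, shown as inhibition above about 50% in the replicate tests, limit read from the data, passing the limit was not always enough; inconclusive means probably only some replicates passing the limit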;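 further: agonist challenge used bursicon conditioned medium at about half maximal strength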
TROY NFkB inh: TROY signaling inhibition; Q293 LMP1-TROYcd NF-kB luciferase reporter, 4 h; inhibition, % at 10 µM; 0.98% of 360,000 active; AID 1347056;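 active means compounds whose plate-normalised and pattern-corrected inhibition of the luciferase reporter signal at the single screening dose is 50% or more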
Numbers without * were called inactive; ? = inconclusive; nt = no result given. Compounds with a hit are over-represented: about 2.2% of the library has one in this group of screens.

SMILES | TWEAK-Fn14 inh | HSP90 refold inh | LGR2 antag | TROY NFkB inh
Cc1ccccc1C1=C/C(=C(\SS/C(C(=O)c2ccc(OCC(=O)O)c(Cl)c2Cl)=C2\C=C(c3ccccc3C)SS2)C(=O)c2ccc(OCC(=O)O)c(Cl)c2Cl)SS1 | 57* | nt | nt | 39
O=c1c(O)c(-c2ccc(O)c(O)c2)oc2cc(O)ccc12 | 56* | nt | -11 | 21
C[C@@H]1CN([C@H](C)CO)C(=O)CCCn2cc(nn2)CO[C@H]1CN(C)Cc1ccncc1 | nt | nt | 7 | nt
C[C@H](CO)N1C[C@H](C)[C@@H](CN(C)C(=O)Cc2ccccn2)Oc2ncc(C#CC3CC3)cc2C1=O | nt | nt | 0 | nt
C[C@@H]1CCCCO[C@H](CN(C)CC2CC2)[C@H](C)CN([C@@H](C)CO)C(=O)c2cc(NC(=O)Cc3ccccc3)ccc2O1 | nt | nt | 5 | nt
COc1cc(/C=C(\C#N)c2nc3ccccc3[nH]2)ccc1Oc1ccc([N+](=O)[O-])cn1 | 0 | 1 | -21 | 52*
CCCNC(=O)N1CC2(CCN(Cc3cccc(F)c3)CC2)c2c([nH]c3cc(OC)ccc23)[C@H]1CO | nt | nt | -4 | nt
O=C(O)c1c(F)c(F)cc2ccccc12 | 107* | -1 | -2 | -2
CNc1nc(-c2ccc3c(c2)CCN3C(=O)c2cccc(F)c2)cs1 | -5 | 11 | -6 | -25
O=C(Cn1ccc2ccccc2c1=O)NCCC(=O)Nc1ccc2c(c1)OCCO2 | 57* | 0 | nt | 36
CC(c1ccco1)N(C(=O)c1ccccc1NS(=O)(=O)c1ccc(Cl)c([N+](=O)[O-])c1)c1ccccn1 (stereo not drawn) | 38 | 0 | 9 | 71*
COc1ccc(S(=O)(=O)N(C)C[C@@H]2OCCCC[C@@H](C)Oc3ccc(NC(=O)NC(C)C)cc3C(=O)N([C@H](C)CO)C[C@H]2C)cc1 | nt | nt | 9 | nt
C=CCNC(=S)Nc1ccc2nsnc2c1 | -13 | -1 | 5 | -45
O=C(OCCC12CC3CC(CC(C3)C1)C2)c1ccc(NCc2cc(O)ccc2O)cc1 | 98* | nt | -22 | -3
COc1cc(/C=N/NC(=O)c2sc(N)c(C#N)c2C)ccc1O | 52* | 2 | -10 | 8
COC(=O)c1nc(NNC(=O)c2ccccc2)sc1-c1ccccc1 | 82* | 4 | -11 | -6
Cc1cc(NCC2CCCCC2)nc2ccccc12 | -4 | -2 | -16 | -58
C[C@H](CO)N1C[C@H](C)[C@H](CN(C)Cc2ccncc2)Oc2ccc(NC(=O)c3ccncc3)cc2C1=O | nt | nt | -3 | nt
O=c1[nH]c2ccccc2nc1/C=C(\O)C1CC1 | -29 | -7 | -8 | 6
Nc1cc(=O)[nH]c(SCc2cccc3ccccc23)n1 | -9 | -3 | 0 | 17
Cc1ccc(NC(=O)CNc2cccc(S(=O)(=O)N3CCOCC3)c2)cc1F | 5 | nt | 0 | 6
Cc1cccc(N=C2NN=C(c3c(C)[nH]c4ccccc34)CS2)c1 | 15 | -2 | -1 | 17
C/C(=N\Nc1nc2c(s1)CCCC2)c1ccc(Cl)cc1 | 55* | 13 | nt | 31
CCCOc1ccc(F)cc1-c1cc(C(=O)Nc2ccc(C)c(NS(C)(=O)=O)c2)[nH]n1 | 59* | nt | 5 | 41
CC1CN(c2nc3ccccn3c(=O)c2/C=C(\C#N)C(N)=O)CC(C)O1 (stereo not drawn) | 91* | -1 | -8 | -22
SMILES | TWEAK-Fn14 inh | HSP90 refold inh | LGR2 antag | TROY NFkB inh
COc1cccc(NC(=O)N[C@H]2CC[C@@H](CC(=O)N3CCCCC3)O[C@H]2CO)c1 | nt | nt | -10 | nt
O=C(CC(F)(F)F)N1C[C@H]2[C@@H](c3ccccc31)[C@@H](CO)N2C(=O)Cc1cccnc1 | nt | nt | -43 | nt
CCCS(=O)(=O)N1CCN(C(=O)c2ccco2)CC1 | 77* | -3 | nt | 13
COc1ccc(CN2C[C@H](C)[C@@H](OC)CN(C)C(=O)c3cc(NC(=O)C4CC4)ccc3OC[C@@H]2C)cc1 | nt | nt | 10 | nt
COc1ccc(Nc2oc(COc3cccc(C)c3)nc2C#N)cc1 | 68* | 1 | nt | -64
COCC(=O)N1C[C@H](C)[C@@H](OC)CN(C)C(=O)c2cc(NC(=O)c3ccc(OC)cc3)ccc2OC[C@@H]1C | nt | nt | 15 | nt
COC(=O)Nc1cc([N+](=O)[O-])ccc1OC | 1 | 8 | nt | -27
O=C(N/N=C/c1cc(O)ccc1[N+](=O)[O-])c1ccc2c(c1)OCCO2 | -6 | 3 | -3 | -45
CC(C)(C)OC(=O)NCCCCCNC(=O)c1nc[nH]c1C(=O)NCc1ccc(CNC(=O)OC(C)(C)C)cc1 | 96* | nt | nt | 64*
Cc1noc(C)c1NC(=O)Nc1ccc2c(c1)CC(=O)N([C@@H](C)CO)C[C@H](C)[C@@H](CN(C)Cc1ccc(C(=O)Nc3ccccc3N)cc1)O2 | nt | nt | 1 | nt
C[C@@H]1CN([C@H](C)CO)C(=O)c2cc(-c3ccccc3)cnc2O[C@H]1CN(C)Cc1ccccc1 | nt | nt | 1 | nt
Cc1nc2cc(NCc3cc([N+](=O)[O-])ccc3O)ccc2n1Cc1ccccc1 | 53* | 3 | 18 | 80*
O=C(C[C@H]1CC[C@H]2[C@@H](COC[C@H](O)CN2C(=O)c2ccccc2)O1)N1CCOCC1 | nt | nt | 2 | nt
C/C=C/c1cnc2c(c1)C(=O)N([C@H](C)CO)C[C@H](C)[C@@H](CN(C)S(=O)(=O)c1ccccc1)O2 | nt | nt | 22 | nt
Cc1ccc(OCC(=O)Nc2ccc3c(c2)OCCO3)cc1C | 54* | 8 | -44 | 44
O=[N+]([O-])c1ccc(Sc2cccc[n+]2[O-])c2nonc12 | 94* | 24* | 25 | 86*
CCOc1cccc2sc(N(CCCN(C)C)C(=O)c3ccc(C(=O)c4ccccc4)cc3)nc12 | 92* | 5 | 2 | -22
COc1ccccc1NC(=O)c1nc(S(=O)(=O)Cc2ccccc2)ncc1Cl | 74* | -3 | -17 | 72*
Cc1ccc(CSc2nc3ccncc3n2CC(=O)Nc2cc(C)cc(C)c2)cc1 | -1 | 3 | -54 | -60
COc1ccccc1C(=O)Nc1ccc2c(c1)C(=O)N(C)C[C@H](OC)[C@H](C)CN(CC1CC1)[C@H](C)CO2 | nt | nt | 12 | nt
C[C@H]1CCCCO[C@H](CN(C)Cc2ccc(C(=O)O)cc2)[C@@H](C)CN([C@@H](C)CO)C(=O)c2cc(NS(C)(=O)=O)ccc2O1 | nt | nt | -4 | nt
COc1ccc(/C=C2\C(=O)NC(=O)c3ccccc32)cc1OC | -14 | nt | -12 | -8
CNC(=O)C[C@@H]1CC[C@@H]2[C@@H](COc3ccc(NC(=O)Nc4cccc(F)c4)cc3C(=O)N2C)O1 | nt | nt | -10 | nt
O=C(O)C[C@H]1CC[C@@H](NC(=O)CCN2CCCCC2)[C@@H](CO)O1 | nt | nt | 8 | nt
COc1ccc(S(=O)(=O)Nc2cc(Sc3ncn[nH]3)c(O)c3ccccc23)cc1 | nt | 76* | nt | nt
SMILES | TWEAK-Fn14 inh | HSP90 refold inh | LGR2 antag | TROY NFkB inh
COc1cc(NC(=O)CNc2cccc(S(=O)(=O)N3CCOCC3)c2)cc(OC)c1 | 8 | nt | -11 | 78*
Cc1noc(C)c1NC(=O)Nc1cccc2c1O[C@@H](CN(C)S(C)(=O)=O)[C@@H](C)CN([C@H](C)CO)C2=O | nt | nt | 8 | nt
O=C(CN1CCC(C(=O)c2ccc(Cl)cc2)CC1)Nc1ccc2c(c1)OCCO2 | 62* | 0 | nt | 29
CCCCCCCCCn1c2c(c(=N)c3c1CCC3)CCCC2 | 57* | 2 | nt | 51*
N#CC1=C(N)NC(=S)C(C(N)=O)C1c1ccc(Cl)cc1Cl (stereo not drawn) | 33 | -3 | 69* | -2
CCc1nc(Sc2nnnn2-c2ccccc2)c2c3c(sc2n1)CCCC3 | 93* | -5 | 55* | 55*
